Data from PubChem BioAssay (NCI).
Where “and” joins values, the source holds several entries; their conditions need not be identical. Equal entries are not always repeated. The panel holds about 83,000 compounds, 20% with a hit somewhere; the sample as a whole holds those more often.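 Results are percent growth after 48 hours of single-concentration exposure. 100 means growth as in untreated cells, lower positive values show inhibition; negative values down to -100 show cell death.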

Legend:
Assay in all cases: NCI-60 one-dose screen, 48 h (100 = growth as untreated, 0 = no growth, -100 = all killed)
Conditions in all cases: 10 µM unless noted; active = growth percent below 10; inactive = the rest
[1] = test system: SK-MEL-2 melanoma
[2] = test system: SN12C renal
[3] = test system: UO-31 renal
[4] = test system: TK-10 renal
[5] = test system: ACHN renal
[6] = test system: CAKI-1 renal
[7] = test system: A498 renal
[8] = test system: CCRF-CEM leukemia
[9] = test system: MOLT-4 leukemia
[10] = test system: SR leukemia
[11] = test system: RPMI-8226 leukemia
[12] = test system: OVCAR-8 ovarian
[13] = test system: OVCAR-5 ovarian
[14] = test system: OVCAR-4 ovarian
[15] = test system: SK-OV-3 ovarian
[16] = test system: IGROV1 ovarian
[17] = test system: OVCAR-3 ovarian
[18] = test system: HS 578T breast
[19] = test system: NCI/ADR-RES ovarian
[20] = test system: EKVX NSCLC

Measured: growth

O=C(NC(=O)c1ccc(F)c(Cl)c1)NC1CC1
inactive: [1] 107% | [2] 102% and 87.9% | [3] 96.8% | [4] 94.3% and 96.1% | [5] 106% and 108% | [6] 104% and 87.1% | [7] 95.8% and 96% | [8] 97.2% and 101% | [9] 94.2% and 75.6% | [10] 91.4% | [11] 98% and 102% | [12] 98.8% and 103% | [13] 109% and 105% | [14] 119% and 93.4% | [15] 114% and 105% | [16] 113% and 109% | [17] 104% and 107% | [18] 102% and 96.6% | [19] 107% and 103%

Nc1nc(-c2ccccn2)cc(-c2cc(-c3ccccn3)nc(N)n2)n1
inactive: [1] 112% | [2] 108% | [3] 91.1% | [4] 107% | [5] 110% | [6] 96.7% | [7] 156% | [8] 101% | [9] 106% | [10] 92% | [11] 111% | [12] 106% | [13] 109% | [14] 105% | [15] 119% | [16] 108% | [17] 110% | [18] 127% | [19] 107%

CCC(C)NC(=O)c1ccccc1C (stereo unspecified)
inactive: [1] 104% | [2] 96.5% | [3] 94.2% | [4] 99.3% | [5] 95.4% | [7] 89.2% | [8] 103% | [9] 114% | [10] 111% | [11] 105% | [12] 102% | [13] 79.6% | [14] 109% | [15] 97.5% | [16] 94.1% | [17] 110% | [19] 92.7%

O=C(c1ccc(Cl)cc1)C1C(c2ccccc2)C1[N+](=O)[O-] (stereo unspecified)
inactive: [1] 106% | [20] 105% | [2] 104% | [3] 74.8% | [5] 111% | [6] 99.1% | [7] 86.3% | [8] 103% | [9] 83.7% | [10] 78% | [11] 96.3% | [12] 99% | [13] 109% | [14] 99% | [15] 105% | [16] 103% | [17] 97.8% | [19] 99.7%

Nc1ccc(O)c(C(=O)O)c1
inactive: [1] 110% and 124% and 122% | [2] 82% and 103% and 98.7% | [3] 101% and 92% and 67.8% | [4] 133% and 110% and 98.8% | [5] 99.3% and 108% and 82.8% | [7] 108% and 88% | [8] 106% | [9] 97.8% and 104% and 105% | [10] 99.8% | [11] 65% and 108% | [12] 99.2% and 106% and 109% | [13] 121% and 102% and 91.1% | [14] 84% and 105% and 108% | [15] 105% and 106% and 119% | [16] 96.8% and 111% and 105% | [17] 100% and 101% and 115% | [18] 112% | [19] 103% and 111% and 93.9%

COc1ccc(COC=O)cc1
inactive: [1] 108% | [2] 101% | [3] 92.5% | [4] 103% | [5] 110% | [6] 102% | [7] 105% | [8] 103% | [9] 102% | [10] 93.5% | [11] 103% | [12] 97.8% | [13] 101% | [14] 107% | [15] 98.6% | [16] 107% | [17] 109% | [19] 102%

COCCCNC1=C(C#N)C(=O)NC(c2cccs2)S1 (stereo unspecified)
inactive: [1] 119% | [2] 93% | [3] 76.3% | [4] 92.5% | [5] 97.5% | [6] 92.7% | [7] 133% | [8] 114% | [9] 172% | [10] 113% | [11] 122% | [12] 113% | [13] 109% | [14] 93% | [15] 101% | [16] 119% | [17] 118% | [18] 112% | [19] 110%

S=c1nn[nH]n1C1CCCCC1
inactive: [1] 129% | [2] 105% | [3] 100% | [4] 118% | [5] 109% | [6] 108% | [7] 87.5% | [8] 93.9% | [9] 115% | [10] 101% | [12] 95.4% | [13] 117% | [14] 109% | [15] 137% | [16] 104% | [17] 104% | [18] 95.7% | [19] 112%

COc1ccc(/C=C/C(=O)O)cc1OC
inactive: [1] 108% and 101% | [2] 101% and 105% | [3] 100% and 97.5% | [4] 102% and 92.5% | [5] 104% and 112% | [6] 101% | [7] 104% | [8] 98.1% | [9] 104% and 108% | [10] 110% and 106% | [11] 102% and 106% | [12] 108% and 103% | [13] 106% and 109% | [14] 105% and 113% | [15] 103% and 107% | [16] 104% and 115% | [17] 108% and 104% | [18] 103% and 102% | [19] 108% and 105%

COC(=O)CCOc1ccccc1
inactive: [1] 84% | [2] 110% | [3] 86.8% | [4] 108% | [6] 86.3% | [7] 83.9% | [8] 95.2% | [9] 98.6% | [10] 99.5% | [11] 92.7% | [12] 91.1% | [13] 113% | [14] 92.8% | [15] 106% | [16] 68.9% | [17] 97% | [18] 195% | [19] 108%

C=CCN1C(=O)c2ccccc2C1=O
inactive: [1] 101% | [2] 87.4% | [3] 78.3% | [4] 98.3% | [6] 93.2% | [7] 92% | [8] 93.3% | [9] 102% | [10] 99.9% | [11] 92.9% | [12] 97.5% | [13] 102% | [14] 107% | [15] 105% | [16] 98.7% | [17] 110% | [19] 96%

CCOC(=O)NC(N)=O
inactive: [1] 98.7% and 126% | [2] 103% and 98.1% | [3] 86.6% and 95.3% | [4] 88.4% | [5] 100% and 103% | [6] 99.1% and 101% | [7] 101% and 104% | [8] 99.2% and 99.3% | [9] 97.2% and 106% | [10] 90.3% and 108% | [11] 101% and 99.4% | [12] 102% and 97% | [13] 101% | [14] 116% and 106% | [15] 104% and 114% | [16] 98% and 110% | [17] 113% and 125% | [18] 102% and 107% | [19] 105% and 107%

CC(=O)Oc1cc(C)c(OC(C)=O)c(C)c1C
inactive: [1] 102% | [2] 98.9% | [3] 88.2% | [5] 100% | [6] 77.4% | [7] 109% | [8] 100% | [9] 109% | [10] 118% | [11] 92.1% | [12] 99.8% | [13] 125% | [14] 125% | [15] 125% | [16] 122% | [17] 119% | [18] 91.1%
